Data as given in PubChem BioAssay AID651784 (National Center for Advancing Translational Sciences (NCATS), 2012).
Inconclusive results are not listed. The source made the active and inactive calls. The call rests on the fitted dose curve; in most records, active means well fitted inhibition curve with a large enough effect; inconclusive means small, poorly fitted or top-dose-only effect; inactive means no such curve, though single readings can be large or run the other way.

test: Acumen qHTS Assay for Inhibitors of the mTORC1 Signaling Pathway in MEF (Tsc2-/-, p53-/-) Cells: Hit Validation; settings: Acumen imaging; activity change, negative = inhibition: at 37.3 µM (top of the series);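 further: phospho-rpS6 Ser235/236 immunofluorescence normalized to propidium iodide cell count; nearly all actives have a fitted effect of over 65% in size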;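 on activity change, negative = inhibition: cells exposed to compound for 24 hours; plate controls were DMSO for no effect and 7.5 nM rapamycin control for full effect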
Potency means the concentration at half of the fitted maximal effect.

For `Cc1cccc(OCC(O)Cn2c(=N)n(CCN3CCCCC3)c3ccccc32)c1` (configuration not stated), the Potency was 5.85 µM (active).
With `CCc1ccc(NC(=O)Cn2c(=O)n(-c3ccc(OC)cc3)c(=O)c3ccc(C(=O)NCc4ccc(C)cc4)cc32)cc1` the Potency was 4.65 µM (active).
In the case of `CC(=O)Nc1cccc(NC(=O)C(=O)NCCc2sc(-c3ccccc3)nc2C)c1`, the Potency is reported as 0.329 µM (active).
In the case of `COc1ccccc1NC(=O)CSc1ccc(-c2ccccn2)nn1`, the Potency is reported as 11.7 µM (active).

Point of comparison: `CCCCN(C)C(=O)CSc1c2c(nc3ccc(Cl)cc13)CCCC2`, activity change, negative = inhibition -13.3%. Against it:
- CCc1nnc(SC(CC)C(=O)Nc2cccc(OC)c2)c2cc3oc(C)cc3n12 (configuration not stated) — higher, -6.5%
- Cc1ccc(NC(=O)c2c(NC(=O)C(F)(F)F)sc3c2CCCCC3)cc1 — lower, -36.6%
- COc1ccc(Cl)cc1C1CC(=O)Nc2cc3c(cc21)OCCO3 (configuration not stated) — lower, -26.9%
- Cc1ccc(NC(=O)Nc2cccs2)c(C)c1 — lower, -40.4%
- CCOc1ccc(Nc2nc(N)c(C(=O)c3ccccc3Cl)s2)cc1 — lower, -95%
- CCC(Sc1nncn2c1cc1oc(C)cc12)C(=O)Nc1ccc(F)cc1 (configuration not stated) — higher, 12.3%
- COc1ccc(C(=O)Nc2ccc(OCc3cc(=O)n4ccccc4n3)cc2)cc1 — higher, 7.16%
- CCC(C)n1c(SCc2c(F)cccc2Cl)nc2ccsc2c1=O (configuration not stated) — lower, -45.2%
- O=C(NCc1ccc(F)cc1)c1ccc2c(Cl)c3c(nc2c1)CCCC3 — higher, 26.5%
- COc1ccc(-c2nc(C)c(CCNC(=O)c3ccccc3Br)s2)cc1OC — higher, -7.02%
- COc1cc(C)ccc1OCCn1c(-c2ccc(Cl)cc2)nc2ccccc2c1=O — higher, -1.14%
- CCC(=O)C1=C(c2ccc(F)cc2)N(C(=O)CC)n2cnnc2S1 — lower, -29.5%
